Out of some 4,900 compounds screened, about 200 (4.1%) were called active.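 The calls were made as follows: active = thallium signal drop more than 5 SD beyond the mean of the no-compound control wells, seen in both duplicate plates; inactive = the rest.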 Not all results are given here.
target: Inward rectifier potassium channel 2 (Mus musculus) (UniProt P35561); assay: mouse Kir2.1 channel inhibition, confirmation, selectivity assay for KCNK9 modulator project, cell-based, HEK293, thallium flux (AID 492993); conditions: Kir2.1 cells, FluxOR thallium flux fluorescence, at 10 µM; active compounds read high;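 as to inhibition: signal is fluorescence rise after thallium addition divided by baseline fluorescence; plate controls were assay buffer only for no effect and full block by chlorpromazine control for full effect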
Sequence (P35561 whole entry, looked up): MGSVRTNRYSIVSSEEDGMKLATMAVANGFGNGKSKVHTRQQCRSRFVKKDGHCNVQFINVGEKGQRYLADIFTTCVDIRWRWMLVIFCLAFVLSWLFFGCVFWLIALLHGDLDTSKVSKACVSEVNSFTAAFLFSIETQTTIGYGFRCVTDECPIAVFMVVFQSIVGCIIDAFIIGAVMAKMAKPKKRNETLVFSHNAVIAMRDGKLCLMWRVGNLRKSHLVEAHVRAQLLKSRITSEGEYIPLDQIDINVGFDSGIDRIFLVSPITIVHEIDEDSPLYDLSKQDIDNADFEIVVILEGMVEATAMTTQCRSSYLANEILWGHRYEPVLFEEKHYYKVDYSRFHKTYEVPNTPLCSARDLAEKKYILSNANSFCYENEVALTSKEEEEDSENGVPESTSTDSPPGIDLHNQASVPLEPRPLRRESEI

Row | Compound | inhibition
1 | CCCCNC(=S)N/N=C1\CCCCc2ccccc21 | inactive
2 | Cc1ccc(NC2CCCN(C(=O)CCC3(C)CC3)C2)cc1C (stereo not drawn) | inactive
3 | Clc1cccc(-c2nc3nc4ccccc4nc3n2Cc2ccco2)c1 | inactive
4 | CCOC(=O)C1=C(C)Nc2sc(C(=O)c3ccc(Br)cc3)c(N)c2C1c1ccc(C(=O)OC)cc1 (stereo not drawn) | inactive
5 | COc1cccc2cc(C(C)N(CCCN3CCOCC3)C(=O)Nc3ccc(Cl)cc3)oc12 (stereo not drawn) | inactive
6 | Cc1cc(C)cc(NC(=O)CSCc2cnn(-c3ccccc3)c2-n2cccc2)c1 | 43% (active)
7 | COC(=O)c1cccc(C(=O)N2CCCC(Nc3ccc4c(c3)OCCO4)C2)c1 (stereo not drawn) | inactive
8 | Cc1c(C(=O)Nc2ccccn2)oc2ccc(Br)cc12 | inactive
9 | Cc1[nH]c2ccccc2c1CCN(Cc1cccs1)C(=S)NC(C)(C)C | inactive
10 | Cc1ccc(C)c(NC(=S)NNC(=S)Nc2ccc(C(C)C)cc2)c1 | inactive
11 | CC(C)(C)C1CCC(C(=O)NCC(c2cccs2)N2CCOCC2)CC1 (stereo not drawn) | inactive
12 | CCOC(=O)C1(CCOc2ccccc2)CCN(Cc2cc(OC)c(O)cc2Cl)CC1 | inactive
13 | O=[N+]([O-])c1ccc(N2CCN(CC(O)COc3ccccc3)CC2)cc1 (stereo not drawn) | inactive
14 | CCN(CC)C(=O)CC1(c2ccccc2OC)CCOC(C(C)C)C1 (stereo not drawn) | inactive
15 | O=C(CSCc1ccc(Cl)cc1)N1CCN(Cc2ccc3c(c2)OCO3)CC1 | inactive
16 | Cc1ccccc1N1CCN(Cc2nc(Cc3ccccc3F)no2)CC1 | inactive
17 | O=C(COC(=O)c1c2c(nc3ccccc13)CCCC2)c1ccc(Br)s1 | inactive
18 | CCCCn1ccnc1C(=O)c1cccc(S(=O)(=O)N2c3ccccc3CC2C)c1 (stereo not drawn) | inactive
19 | COC(=O)c1sc(-c2ccc(C(C)(C)C)cc2)cc1NC(=O)/C=C/C(=O)O | inactive
20 | Brc1ccc(C2CC(c3ccccc3)=Nc3ccccc3N2)cc1 (stereo not drawn) | inactive
21 | Cc1cccc(NC(=O)CN2CCCN(S(=O)(=O)c3ccc(Br)s3)CC2)c1 | inactive
22 | O=C(Cn1cc(C(=O)c2cccs2)c2ccccc21)NCc1cccs1 | inactive
23 | c1ccc(C(c2ccccc2)N2CCN(Cc3nnnn3C3CCCCC3)CC2)cc1 | inactive
24 | CCn1cnc2scc(-c3ccc(C)c(C)c3)c2c1=O | inactive
25 | COc1ccccc1NC(=O)CSc1nc2sc(C)c(C)c2c(=O)n1Cc1ccco1 | inactive
26 | CCCC1=Nc2cc(C(=O)NCc3ccco3)ccc2Sc2ccccc21 | inactive

Row | Compound | inhibition
27 | O=C(Nc1ccc2c(c1)CCC2)c1cccc(S(=O)(=O)Nc2ccccc2Cl)c1 | inactive
28 | O=C(NCc1ccccc1)C1=C[C@@H](C2CCCCC2)C[C@@H](OCc2ccc(CO)cc2)O1 | inactive
29 | COc1ccc(OC)c(C(=O)c2coc3ccc(OC)cc23)c1 | inactive
30 | COC(=O)c1cc(NC2c3ccccc3C(=O)N2c2ccc(Cl)cn2)cc(C(=O)OC)c1 (stereo not drawn) | inactive
31 | O=C(CC(NC(=O)c1ccccc1)c1ccccc1)Nc1ccc(F)c(F)c1 (stereo not drawn) | inactive
32 | O=C(OCC(=O)N(CCc1ccccc1)Cc1ccccc1)c1ccccc1[N+](=O)[O-] | inactive
33 | CC(C)C(=O)Nc1cccc(NC(=S)NC(=O)C(c2ccccc2)c2ccccc2)c1 | inactive
34 | Cc1nc(N2CCN(c3ccccn3)CC2)c2c(C)c(C(=O)Nc3ccc(F)c(Cl)c3)sc2n1 | inactive
35 | CCCCCCCCCCOC(=O)Cn1c(COc2ccc(C)cc2)[n+](C)c2ccccc21 | 60.5% (active)
36 | Cc1ccc(C2=NN(C)c3nc4ccccc4n3C2)cc1 | inactive
37 | COc1ccc(-c2n[nH]c3c2CN(C(=O)c2ccc(F)cc2)CC3)cc1 | inactive
38 | Cc1cc(Cl)ccc1C(=O)C1CCCN(C(=O)CCN2CCCO2)C1 (stereo not drawn) | inactive
39 | O=C(COC(=O)/C(=C/c1cccs1)c1cccs1)NCc1ccccc1Cl | inactive
40 | Cc1ccc(OCc2cc(C(=O)N(C)CCc3ccccc3)no2)cc1C | inactive
41 | Cc1ccc(C(=O)c2c(NC(=O)c3ccncc3)sc3c2CCCC3)cc1 | inactive
42 | COc1ccc(/C=C2\CCc3ccccc3C2=O)c(OC)c1OC | inactive
43 | CN(C)c1ccc(C(CNC(=O)c2ccc(F)cc2)c2c[nH]c3ccccc23)cc1 (stereo not drawn) | inactive
44 | C=CCN(N=Nc1cccc([N+](=O)[O-])c1)c1cccc([N+](=O)[O-])c1 | inactive
45 | Cc1ccc(N2CCN(S(=O)(=O)c3ccc(F)cc3)CC2)c(C)c1 | inactive
46 | Cc1ccc(-c2csc(NCCc3nc4cc(Cl)c(Cl)cc4n3CCOCCO)n2)cc1 | inactive
47 | COc1cc(Cl)c(S(=O)(=O)N2CCN(Cc3ccc4c(c3)OCO4)CC2)cc1Cl | inactive
48 | CCOc1ccccc1NC(=O)C1CCCN(S(=O)(=O)c2ccccc2)C1 (stereo not drawn) | inactive
49 | COc1ccc(-c2noc(CSc3ccc(C)cc3)n2)cc1 | inactive
50 | COc1cccc(-c2cnc(OC(C)(C)C)nc2OC(C)(C)C)c1 | inactive
51 | O=C(Nc1nnc(SCc2ccc(Cl)cc2Cl)s1)C1COc2ccccc2O1 (stereo not drawn) | inactive
52 | COc1cc(NC(=S)NCCSc2ccc(C)cc2)cc(OC)c1 | inactive

Row | Compound | inhibition
53 | Cc1ccc(SCC(=O)c2cc(C)c(OC(=S)N(C)C)c(C)c2)cc1 | inactive
54 | CCC1(C)Cc2c(sc3[nH]c(=S)n(Cc4ccccc4)c(=O)c23)CO1 (stereo not drawn) | inactive
55 | COc1cccc2sc(NNC(=O)c3nc4ccccc4s3)nc12 | inactive
56 | COc1ccc(-c2oc(/N=C/N3CCCC3)c(C#N)c2-c2ccc(OC)cc2)cc1 | inactive
57 | O=C(NC1Cc2ccccc2C1)c1cc(COc2cccc(C(F)(F)F)c2)on1 | inactive
58 | COc1cccc(-c2nn(C)c3sc(C(=O)N4CCN(c5ccccc5)CC4)cc23)c1 | inactive
59 | CCCCCCCCCCOC(=O)Cn1c(COc2cccc(OC)c2)[n+](C)c2ccccc21 | 70% (active)
60 | Clc1ccc(CSc2nnc(/C=C/c3ccccc3)o2)c(Cl)c1 | inactive
61 | COc1cccc(OC)c1C(=O)Nc1sc2c(c1C(N)=O)CCCC2 | inactive
62 | Cc1ccc(OS(=O)(=O)c2ccc(-c3csc(C)n3)s2)c(C)c1 | inactive
63 | O=C(N/N=C/c1ccccn1)c1cccc(NC(=O)c2ccc(Cl)cc2)c1 | inactive
64 | Cc1cccc(NC(=O)N(Cc2cc3cc(C)cc(C)c3[nH]c2=O)CC2COCCO2)c1 (stereo not drawn) | inactive
65 | Cn1nc(-c2ccccc2)c(CSc2cccc(Cl)c2)c1Cl | inactive
66 | CC1=CC(C)(C)N(C(=O)CSc2nnc(-c3ccccc3)o2)c2ccc(C)cc21 | inactive
67 | O=C(Nc1ccc(Cl)c(Cl)c1)N1CC=C(c2ccccc2)CC1 | inactive
68 | CCCCN(CC)C(=O)C1CCCN(S(=O)(=O)c2cccc3nsnc23)C1 (stereo not drawn) | inactive
69 | O=C(Nc1ccc(S(=O)(=O)N2CCCCC2)cc1)C1CCN(C(=O)c2ccc(F)cc2)CC1 | inactive
70 | O=C(COC(=O)c1ccccc1)Nc1ccccc1Sc1ccccc1 | inactive
71 | CC1(C)CC(=O)CC2(C1)NCC(c1ccccc1Cl)c1c2[nH]c2ccccc12 (stereo not drawn) | inactive
72 | CCCN1C(=O)C(Cc2nc3ccccc3c(=O)n2-c2ccccc2)c2cc(C)ccc21 (stereo not drawn) | inactive
73 | CC1(C)CC(N2CCN(C(c3ccccc3)c3ccccc3)CC2)=CC(=[N+]2CCCCC2)C1 | 65% (active)
74 | Cc1ccc(C(=O)/C=C/c2c(C)nn(-c3ccccc3)c2Cl)cc1 | inactive
75 | COc1ccc(C2Nc3ccccc3C(=O)N2Cc2ccccc2)cc1Cn1nnc2ccccc21 (stereo not drawn) | inactive
76 | COc1ccccc1N1CCN(c2ncnc3sc(C)c(-c4ccccc4)c23)CC1 | inactive
77 | COc1ccc(C(=O)Nc2ccccc2C(=O)N/N=C/c2ccccc2OC)cc1 | inactive
78 | Cc1cccc(NC(=O)c2sc3nc4c(c(-c5ccco5)c3c2N)CCC4)c1 | inactive

Row | Compound | inhibition
79 | CCCCCC(O)c1cccc(OCc2ccc3ccccc3n2)c1 (stereo not drawn) | 70.5% (active)
80 | O=C(CSCc1ccc(Br)cc1)Nc1ccc(S(=O)(=O)N2CCCCCC2)cc1 | inactive
81 | O=C(NCCc1ccccc1)c1ccc2c(c1)N(Cc1ccccc1)CCS2 | inactive
82 | O=C(CNCCC1=CCCCC1)Nc1ccccc1N1CCCCCC1 | 34.5% (active)
83 | Clc1ccc(Cl)c(Oc2ccc(Oc3nc(Cl)ccc3Cl)cc2)n1 | inactive
84 | COc1ccc(C2CC(c3cccs3)=NN2c2ccccc2)cc1 (stereo not drawn) | inactive
85 | CCN(C(=O)COc1ccc(C(=O)c2ccccc2)cc1)c1ccccc1 | inactive
86 | COc1ccc(CCNC(=O)c2ccccc2OCc2ccccc2)cc1 | 54.5% (active)
87 | CCCCCn1c(=O)c(C(=O)OCC)c(Cl)c2ccccc21 | inactive
88 | COc1ccc(C(=O)C2CCCN(Cc3ccc4nonc4c3)C2)c(C)c1 (stereo not drawn) | inactive
89 | COC(=O)C1=C(Nc2ccc(C)cc2)C=C(C)C(C(=O)OC)C1c1ccc(F)cc1 (stereo not drawn) | inactive
90 | COc1ccc([N+](=O)[O-])cc1-c1nc2ccccc2nc1-c1ccccc1 | inactive
91 | CCC1=NN(C(=O)Cc2ccc([N+](=O)[O-])cc2)C(O)(c2ccc(Br)cc2)C1 (stereo not drawn) | inactive
92 | COCCNc1cc(-c2ccccc2)nc2cc(-c3cccc(F)c3)nn12 | inactive
93 | C/C(=N\NC(=S)Nc1ccc(C)cc1)c1cc2ccccc2o1 | inactive
94 | CN(CCC(=O)Nc1cc(S(=O)(=O)N(C)C)ccc1Cl)CC(=O)Nc1ccc(F)cc1 | inactive
95 | CCCCC(=O)Nc1ccccc1N1CCN(c2ccc(F)cc2)CC1 | inactive
96 | COc1ccc(C(CCN(Cc2ccc(OC)c(OC)c2)C(=O)CCl)c2ccccc2)cc1 (stereo not drawn) | inactive
97 | Cc1cccc(C(=O)Nc2ccccc2N2CCN(c3ccc(F)cc3)CC2)c1 | inactive
98 | Clc1ccc(COn2c(-c3ccc(Cl)cc3Cl)nc3ncccc32)cc1 | inactive
99 | COc1ccc(C2CC(c3cccs3)=Nc3ccccc3S2)cc1OC (stereo not drawn) | inactive
100 | O=C(NCc1ccco1)c1ccc(NS(=O)(=O)c2cccc([N+](=O)[O-])c2)cc1 | inactive
101 | CCOC(=O)c1c(NC(=O)CCCN2CCOCC2)sc2c1CC(C)(C)OC2 | inactive
102 | COc1cccc(COC(=O)C2CCN(S(=O)(=O)c3ccc(Cl)cc3)CC2)c1OC | inactive
103 | Cc1ccc(C(=O)c2c(NC(=O)c3ccccc3)sc(C)c2C)cc1 | inactive

Source: PubChem BioAssay AID492993 (Johns Hopkins Ion Channel Center, 2010)
